Results filed as inconclusive are left out. Values without a mark were called inactive. The call rests on the fitted dose curve; in most records, active means well fitted inhibition curve with a large enough effect; inconclusive means small, poorly fitted or top-dose-only effect; inactive means no such curve, though single readings can be large or run the other way.
Test system: not listed separately
Assay: qHTS to identify inhibitors of the type 1 interferon - major histocompatibility complex class I in skeletal muscle: primary screen against the NCATS Mechanism Interrogation Plate v5.0 (MIPE) Libary (AID 1347411);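 further: plate controls were vehicle for no effect and reference inhibitor for full effect; nearly all actives have a fitted effect of over 65% in size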
Details: iHSKM cells + IFN-b, HiBiT-tagged MHC-I luminescence, 24 h; series mostly up to 45.8 µM; activity change, negative = inhibition: at the top concentration
Summary of the method: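 HLA-B HiBit myoblasts, dexamethasone-free medium + 4 ng/ml IFN-b, 24 h compound, 11-pt 1:3 from 46 uM final. Readout: Nano-Glo HiBiT lytic luminescence after 10 min lysis, RT.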

| Structure (SMILES) | activity change, negative = inhibition [%] |
| --- | --- |
| Cc1onc(-c2ccccc2)c1-c1ccc(S(N)(=O)=O)cc1 | -23.5 |
| CCCCCOC(=O)Nc1nc(=O)n([C@@H]2O[C@H](C)[C@@H](O)[C@H]2O)cc1F | -6.79 |
| CN(C(=O)c1c(O)c2ccccc2n(C)c1=O)c1ccccc1 | -29.8 |
| O=C(O)/C=C/c1ccc(Cn2ccnc2)cc1 | 0.378 |
| CCOC(=O)[C@H](CCc1ccccc1)N[C@@H](C)C(=O)N1CCC[C@H]1C(=O)O | -5.89 |
| C/C=C/C(=O)N(CC)c1ccccc1C | 4.44 |
| Cc1ccsc1C(=CCCN1CCC[C@@H](C(=O)O)C1)c1sccc1C | 21.6 |
| O=c1[nH]c(=O)n([C@H]2C[C@H](O)[C@@H](CO)O2)cc1I | -11.1 |
| OCCN1C[C@H](O)[C@@H](O)[C@H](O)[C@H]1CO | 17.5 |

Target: Protein phosphatase 1D (Homo sapiens) (UniProt O15297)
Assay: RapidFire Mass Spectrometry qHTS Assay for Modulators of WT P53-Induced Phosphatase 1 (WIP1) (AID 1347424);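 further: plate controls were DMSO wells for no effect and GSK830371 inhibitor control at 10 µM for full effect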
Details: WIP1 dephosphorylation of phosphopeptide, RapidFire MS; series mostly up to 63 µM; activity change, negative = inhibition: at the top concentration
Summary of the method: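 RapidFire MS readout of dephosphorylated VEPPL-S-QETFS product, with 1 uM isotope-labelled peptide standard. Reaction: 10 nM WIP1, 2 uM phosphopeptide substrate, 5 min, room temperature, after 1 h compound preincubation; stopped with 0.5% formic acid.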

Chain of Protein phosphatase 1D (Homo sapiens) (O15297 whole entry, looked up): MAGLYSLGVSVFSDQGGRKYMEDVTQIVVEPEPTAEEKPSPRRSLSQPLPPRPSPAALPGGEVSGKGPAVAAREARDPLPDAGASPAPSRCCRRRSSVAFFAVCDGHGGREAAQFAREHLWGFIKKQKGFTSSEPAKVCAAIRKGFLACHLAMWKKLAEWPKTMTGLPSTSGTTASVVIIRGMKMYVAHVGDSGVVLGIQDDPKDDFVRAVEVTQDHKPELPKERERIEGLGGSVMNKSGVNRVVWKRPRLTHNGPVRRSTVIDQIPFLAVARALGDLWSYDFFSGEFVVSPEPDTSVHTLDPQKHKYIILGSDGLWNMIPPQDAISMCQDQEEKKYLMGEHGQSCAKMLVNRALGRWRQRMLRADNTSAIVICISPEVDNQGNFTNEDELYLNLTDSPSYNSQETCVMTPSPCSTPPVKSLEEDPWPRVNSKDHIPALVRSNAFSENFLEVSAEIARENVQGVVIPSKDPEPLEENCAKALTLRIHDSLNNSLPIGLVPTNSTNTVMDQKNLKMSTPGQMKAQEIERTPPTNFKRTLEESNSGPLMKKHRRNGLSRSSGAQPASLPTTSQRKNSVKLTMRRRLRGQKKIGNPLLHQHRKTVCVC

| Structure (SMILES) | activity change, negative = inhibition |
| --- | --- |
| C[C@@H]1O[C@@H](OC[C@H]2O[C@@H](Oc3c(-c4ccc(O)c(O)c4)oc4cc(O)cc(O)c4c3=O)[C@H](O)[C@@H](O)[C@@H]2O)[C@H](O)[C@H](O)[C@H]1O | 9.04% |
| Cc1onc(-c2ccccc2)c1-c1ccc(S(N)(=O)=O)cc1 | -6.32% |
| CCCCCOC(=O)Nc1nc(=O)n([C@@H]2O[C@H](C)[C@@H](O)[C@H]2O)cc1F | 9.51% |
| OCC(O)CS (stereo unspecified) | 5.77% |
| Cc1c(I)c(=O)n(-c2ccccc2)n1C | 48.6% |
| NC(N)=NCCN1CCCCCCC1 | 2.05% [at 0.505 µM] |
| CC(C)NC[C@@H](O)COc1ccc(CC(N)=O)cc1 | 3.25% |
| O=C(O)COC(=O)Cc1ccccc1Nc1c(Cl)cccc1Cl | -22.5% |
| CN(C(=O)c1c(O)c2ccccc2n(C)c1=O)c1ccccc1 | -4.74% |
| O=S1(=O)OC(c2ccc(O)cc2)(c2ccc(O)cc2)c2ccccc21 | -17.3% |
| C/C=C1\[C@H]2C=C(C)C[C@]1(N)c1ccc(=O)[nH]c1C2 | 1.09% |
| COc1ccc(NS(=O)(=O)c2ccc(N)cc2)nn1 | -0.448% |
| O=C(O)CCCCC1CCSS1 (stereo unspecified) | 0.254% |
| NC(=O)CC[C@@H](N)C(=O)O | 2.66% |
| CC1(C)S[C@@H]2[C@H](N=CN3CCCCCC3)C(=O)N2[C@H]1C(=O)O | 7.08% |
| O=C(O)/C=C/c1ccc(Cn2ccnc2)cc1 | 12.2% |
| C[C@]1(Cn2ccnn2)[C@H](C(=O)O)N2C(=O)C[C@H]2S1(=O)=O | -6.36% |
| Cc1cc(=O)[nH]c(=S)[nH]1 | 2.82% |
| CC(CN(C)C)C(C)(O)Cc1ccc(Cl)cc1 (stereo unspecified) | 6.44% |

| Structure (SMILES) | activity change, negative = inhibition |
| --- | --- |
| O=C(O)C(S)C(S)C(=O)O (stereo unspecified) | -9.59% |
| CC(=O)N[C@H]1[C@H]([C@H](O)[C@H](O)CO)OC(C(=O)O)=C[C@@H]1N=C(N)N | 5.06% |
| C=CCNC(N)=S | 9.72% |
| O=C(O)Cc1cn(-c2ccccc2)nc1-c1ccc(Cl)cc1 | -8.95% |
| O=C(/C=C/c1ccccc1)OCc1ccccc1 | 27% |
| O=C(O)Cc1ccc(CCNS(=O)(=O)c2ccc(Cl)cc2)cc1 | -8.79% |
| CCOC(=O)[C@H](CCc1ccccc1)N[C@@H](C)C(=O)N1CCC[C@H]1C(=O)O | -8.57% |
| CC(C)CCOC(=O)c1ccc(N(C)C)cc1 | 7.23% |
| C[n+]1ccccc1/C=N/O | 9.21% |
| C/C=C/C(=O)N(CC)c1ccccc1C | -3.89% |
| Cc1c(NC(=O)c2cccnc2)c(=O)n(-c2ccccc2)n1C | -0.538% |
| O=c1[nH]c(=O)n([C@H]2C[C@H](O)[C@@H](CO)O2)cc1I | 8.46% |
| OCCN1C[C@H](O)[C@@H](O)[C@H](O)[C@H]1CO | 0.0354% |
| COc1ccc(Cc2cnc(N)nc2N)cc1OC | 6.72% |
| Nc1ccc(S(=O)(=O)c2ccc(N)cc2)cc1 | 1.94% |
| CN1CCN(C(=O)C2CCCCC2)CC1 | -8.45% |
| O=C(O)CCC(=O)O | 4.4% |
| CC(=O)Oc1cccc(C)c1 | 3.83% |
